Compound activity: PubChem, National Center for Advancing Translational Sciences (NCATS)
TDP1 cell noCPT = qHTS for Inhibitors of human tyrosyl-DNA phosphodiesterase 1 (TDP1): qHTS in cells in absence of CPT; Potency, µM (series often up to 46.2 µM), for the others: at the top dose activity change, negative = growth inhibition, hits mostly inhibitors; DT40 Tdp1-/- hTDP1 cells, no CPT, ATP luminescence, 48 h; actives 15% (n = 420,000); also: potency is read from the fitted curve at half-maximal effect; nearly all actives have a fitted effect of over 55% in size
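A cellular qHTS used chicken DT40 cells lacking endogenous Tdp1 but carrying stably transfected human TDP1. Compounds were applied without camptothecin, and cell growth kinetics were judged by ATP-dependent luminescence after ≥48 hr.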
HT1080-NT tox = kills 2HG-producing HT-1080-NT fibrosarcoma cells. HT-1080-NT fibrosarcoma viability, CellTiter-Glo ATP luminescence, 48 h. Potency, µM (highest dose often 46.1 µM), for inactives: at the highest dose activity, negative = less viability, usual class: cytotoxic. actives 1.6% (n = 360,000). AID 686970;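 also: NT is the 2HG producing partner of a matched IDH1 knockdown line; potency is read from the fitted curve at half-maximal effect; 0% = DMSO-treated cells and -100% = media-only wells without cells; nearly all actives have a fitted effect of over 55% in size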
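A 48-hour cytotoxicity screen used HT-1080-NT cells plated 2 hours before compound delivery. ATP-based CellTiter-Glo luminescence measured viability, normalized to DMSO and no-cell controls.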
ELG1 DNA repair = ELG1-dependent DNA repair inhibition; actives 2.3% (n = 330,000); Potency, µM (doses to about 46.1 µM), inactives show at the highest dose activity change, negative = inhibition, most hits filed as inhibitors; HEK293T ELG1-luciferase reporter, luminescence, 16 h; DNA damage induced by 5-fluorouridine; also: potency is read from the fitted curve at half-maximal effect; nearly all actives have a fitted effect of over 55% in size
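Quantitative HTS, concentration-response format. 2,000 cells/well co-treated with 5-fluorouridine and compound, 16 hr in 5% CO2 at 37 °C; ONE-Glo luminescence read after 30 min.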
HT1080 IDH1KD tx = kills HT-1080 cells with IDH1 knockdown; HT-1080 IDH1 knockdown viability, ATP luminescence, 48 h; actives 2% (n = 360,000); Potency, µM (top dose mostly 46.1 µM), without a hit: at the top dose activity, negative = toxicity, hits mostly cytotoxic;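 also: potency is read from the fitted curve at half-maximal effect; 0% = DMSO wells and -100% = cell-free medium wells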
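Assay cells: HT-1080 with IDH1 knockdown, 750 per well, RPMI/5% FBS. Exposure: 48 h at 37 °C following 2 h pre-incubation. Read: CellTiter-Glo luminescence; fitted concentration-response, curve class assigned.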
IL-1B inflam inh = inflammasome signaling inhibition, IL-1 beta readout; THP-1 LPS/ATP IL-1B secretion, AlphaLISA, 16 h; active compounds read low; activity change, % at 57.5 µM; AID 743279; actives 4.7% (n = 360,000); in the data active = activity change below about -50%; inconclusive = mostly about -30% to -49%
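THP-1 cells pretreated 1 hr with compounds (up to 57.5 uM final), then stimulated with LPS (250 ng/mL final) plus ATP (1.25 mM final); secreted IL-1B measured by AlphaLISA after 16 hr, decreased signal indicating inhibition.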
TDP1 cell CPT = growth inhibition of DT40 Tdp1-/-;hTDP1 cells with camptothecin (screen for TDP1 inhibitors); actives 12% (n = 420,000); chicken DT40 Tdp1-/-;hTDP1 cells + 20 nM CPT, ATP luminescence, 48 h; Potency, µM (doses to about 46.2 µM), without a hit: at the highest dose activity change, negative = growth inhibition, actives largely listed as inhibitors; AID 686979; also: potency is read from the fitted curve at half-maximal effect; nearly all actives have a fitted effect of over 55% in size
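Chicken DT40 Tdp1-/- cells stably complemented with human TDP1 were seeded at 400 cells/well in medium containing 20 nM camptothecin, exposed to pin-transferred compounds, and grown at 37 °C for at least 48 hr. Viability was read as ATP luminescence.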
The depositor's hits bear a star; u = inconclusive; x = not tested or not shown; [ ] = remark or other dose. Shown are actives, neighbours in structure and some others; about 19% of the full set was active somewhere. Unless noted, calls follow the shape of the dose curve; as a rule, active = well fitted curve in the direction sought with a large enough effect; inconclusive = small, poorly fitted or top-dose-only effect, or another doubt; inactive = no such curve, though single readings can be large; an effect the other way counts as inactive or inconclusive. Unless noted, % is scaled to controls: 0 for no effect and ±100 for the full control effect.

SMILES	TDP1 cell noCPT	HT1080-NT tox	ELG1 DNA repair	HT1080 IDH1KD tx	IL-1B inflam inh	TDP1 cell CPT
COc1ccc(-c2cc(C)no2)cc1S(=O)(=O)N1CCN(c2ccccn2)CC1	20.6µM*	-7.3%	u	-18.5%	-77.3*	u
S=C1Cc2ccccc2C(c2ccc(Cl)cc2)N1 (configuration not stated)	23.1µM*	-11.2%	-14.5%	-22.7%	29.5	u
CC(C)CC(N)c1csc(Nc2ccc(C(=O)N(C)Cc3ccccc3)cn2)n1 (configuration not stated)	5.8µM*	4.61µM*	x	5.8µM*	-13.6	5.17µM*
CC1(C(=O)O)CCCN1C(=O)c1ccco1 (configuration not stated)	7.0%	u	x	19.7%	12.0	-7.8%
Cn1ccc2c(N3CCCCCC3)cc3c(c21)C1CCC3C1 (configuration not stated)	11.6µM*	-29.0%	x	-25.4%	39.2	14.6µM*
CC(=O)c1nn(-c2ccc(Cl)cc2)cc1C(=O)c1ccc(C)cc1	u	-0.3%	x	-3.4%	x	-29.3%
CCCS(=O)(=O)N1CCC(C(=O)N2CCC(Cc3ccccc3)CC2)CC1	20.6µM*	0.9%	-14.4%	-0.4%	-18.1	18.4µM*
CCCCOCCCN1CC(=O)N2[C@@H](Cc3c([nH]c4ccccc34)C2(C)C)C1=O	18.4µM*	-7.7%	13µM*	2.7%	-17.0	u
CC1CN(CCCCSc2ccc(Cl)cc2)CC(C)O1 (configuration not stated)	u	-8.1%	0.9%	-3.5%	-26.5	20.6µM*
O=C(COc1ccc(C(=S)N2CCOCC2)cc1)N1CCOCC1	4.3%	-7.8%	-1.0%	-4.9%	16.6	0.7%
CC(C)Cn1c(N)c(C(=O)NCCN2CCOCC2)c2nc3ccccc3nc21	18.4µM*	4.0%	u	2.6%	-61.4*	u
O=C(CNC(=O)c1ccc(Cl)cc1)OCc1cc(=O)n2ccsc2n1	-5.5%	x	x	x	x	4.1%
CC(C)(C)n1nc2c(c1NC(=O)c1c(F)cccc1F)CS(=O)(=O)C2	7.3%	0.7%	4.0%	2.2%	0.4	-5.3%
C/C=C/c1ccc(OCCCCN2CCN(CC)CC2)c(OC)c1	29.1µM*	-14.1%	10.3%	-16.3%	-10.9	u
CCCCCOc1ccc(CSC(=N)N)cc1[N+](=O)[O-]	16.4µM*	20.6µM*	u	16.4µM*	-105.2*	14.6µM*
C[C@@H]1CN([C@H](C)CO)C(=O)c2cc(Br)cnc2O[C@H]1CN(C)C(=O)CC1CC1	6.2%	5.7%	x	10.6%	7.8	-21.1%
Clc1ccccc1N1CCN(Cc2nnc(-c3ccccc3)o2)CC1	u	x	x	x	x	-27.3%
NC(c1ccccc1)c1csc(NC(=O)NCCc2ccccc2)n1 (configuration not stated)	u	u	x	u	-62.9*	u
COc1ccc(CC(=O)N/N=C(\C)c2cccs2)cc1	-15.7%	10.1%	12.3%	4.8%	-24.5	8.7%
CCC1([N+](=O)[O-])COC(c2ccc(OC)cc2)OC1 (configuration not stated)	0.8%	0.1%	x	10.0%	-11.0	16.3%
COc1ccc(-c2nc(S(=O)(=O)c3ccccc3)c(N3CCN(C)CC3)o2)cc1	u	-13.1%	x	-6.3%	u	u
CCOc1cccc(C(=O)Nc2ccc3oc(Cc4ccc(Cl)cc4)nc3c2)c1	u	-26.7%	18.4µM*	u	-15.3	u
CCOC(=O)C1=CC[C@@H](c2ccccc2C(F)(F)F)N(S(=O)(=O)c2ccc(C)cc2)[C@H]1c1ccc(C#N)cc1	13µM*	22.5%	x	5.9%	-8.2	14.6µM*
O=C(NCCc1ccc(F)cc1)c1ccc(Cl)c(S(=O)(=O)N2CCOCC2)c1	-20.1%	-5.6%	u	-10.9%	0.0	u
CCOC(=O)CNC(c1ccccc1)c1cc(Br)ccc1NC(=O)CCN1CCOCC1 (configuration not stated)	0.82µM*	-29.3%	4.9%	-4.5%	u	2.06µM*
SMILES	TDP1 cell noCPT	HT1080-NT tox	ELG1 DNA repair	HT1080 IDH1KD tx	IL-1B inflam inh	TDP1 cell CPT
COc1cc2c(cc1OC)n(Cc1cccc(C(F)(F)F)c1)c(=O)n1nc(-c3ccccc3)nc21	-6.6%	x	x	x	x	-3.2%
Cn1ccc2c(N3c4ccccc4CCc4ccccc43)cc3c(c21)C1CCC3O1 (configuration not stated)	20.6µM*	u	x	18.4µM*	19.2	23.1µM*
O=C(Nc1cccc(-c2nc3ccccc3[nH]2)c1)c1ccco1	u	8.1%	u	0.7%	0.0	u
COc1ccc(CNC(=O)C2CC(c3cc(C(F)(F)F)cc(C(F)(F)F)c3)=NO2)cc1 (configuration not stated)	4.61µM*	9.5%	-19.0%	8.5%	63.1	3.26µM*
COc1ccc(Cn2ccc3nc(C)c(C(=O)Nc4ccc(OC)c(OC)c4)cc3c2=O)cc1	2.4%	x	x	x	x	-3.2%
CCn1c(=S)[nH]c2cc(S(=O)(=O)N3CCCCC3)ccc21	12.6µM*	u	u	-18.9%	-28.4	u
Oc1ccc(Cl)cc1CNCC1CCCCC1	u	-4.0%	u	-1.7%	-63.8*	14.6µM*
CSC1=NC(=O)/C(=C\c2cccc3ccccc23)S1	-17.6%	1.1%	0.0%	-3.8%	12.0	-26.1%
